According to PubChem BioAssay AID488969 (Vanderbilt High Throughput Screening Facility, 2010):
The full ranking holds about 110,000 compounds; the median of “z-score” is about -0.1, and the highest 2% start at about 2. What follows is part of a selection rich in the highest values, with near analogues and random picks from the rest. The source made the active and inactive calls.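 The calls were made as follows: active = z-score in the third read window above 3 or below -3; inactive = the rest.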

Molecular target: Metabotropic glutamate receptor 8 (Rattus norvegicus) (UniProt P70579)
Test: rat mGluR8 modulators via GIRK flux, primary screen, cell-based, thallium flux, HTS (AID 488969)
Conditions: HEK293 rat mGluR8, GIRK (G protein-gated inwardly rectifying potassium channel) thallium flux, FluoZin2; at 10 µM; stronger effect = higher value; submaximal glutamate (EC20) added with thallium

Sequence of Metabotropic glutamate receptor 8 (Rattus norvegicus) (P70579 whole entry, looked up): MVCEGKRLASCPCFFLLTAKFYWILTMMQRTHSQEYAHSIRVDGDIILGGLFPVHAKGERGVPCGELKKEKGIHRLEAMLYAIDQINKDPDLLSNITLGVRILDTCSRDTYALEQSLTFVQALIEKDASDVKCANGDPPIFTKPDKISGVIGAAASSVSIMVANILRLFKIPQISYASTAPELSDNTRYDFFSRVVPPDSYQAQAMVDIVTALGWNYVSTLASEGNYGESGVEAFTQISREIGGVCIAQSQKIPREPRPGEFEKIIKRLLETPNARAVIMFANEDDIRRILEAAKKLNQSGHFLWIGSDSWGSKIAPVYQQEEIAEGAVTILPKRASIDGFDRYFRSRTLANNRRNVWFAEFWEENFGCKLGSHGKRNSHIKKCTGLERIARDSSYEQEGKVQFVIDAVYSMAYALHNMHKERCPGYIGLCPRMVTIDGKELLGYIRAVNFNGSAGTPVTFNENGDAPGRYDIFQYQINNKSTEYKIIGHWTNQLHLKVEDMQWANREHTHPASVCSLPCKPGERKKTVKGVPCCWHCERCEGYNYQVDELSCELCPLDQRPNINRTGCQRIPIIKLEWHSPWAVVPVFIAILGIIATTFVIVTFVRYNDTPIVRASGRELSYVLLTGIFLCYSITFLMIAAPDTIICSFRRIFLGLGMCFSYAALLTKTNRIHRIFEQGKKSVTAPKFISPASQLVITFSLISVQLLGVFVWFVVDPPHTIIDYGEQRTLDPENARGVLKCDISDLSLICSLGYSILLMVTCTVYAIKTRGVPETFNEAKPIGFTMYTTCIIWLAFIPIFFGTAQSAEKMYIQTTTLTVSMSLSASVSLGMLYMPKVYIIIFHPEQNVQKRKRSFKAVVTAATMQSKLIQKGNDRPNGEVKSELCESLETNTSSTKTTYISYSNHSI

Row | Compound | z-score
1 | O=C(NC(=S)Nc1ccc(S(=O)(=O)N2CCCCCC2)cc1)c1cccs1 | -0.208
2 | COc1ccc(NC(=O)c2cccnc2Sc2ccccc2)c(OC)c1 | -0.415
3 | OC1(c2ccc3ccccc3c2)CCN(Cc2ccccc2)C1 (stereo not given) | 2
4 | Cc1ccc(CN2C3=NCCCN3c3ccccc32)cc1 | 3.51 (active)
5 | CCc1ccc(/C=C/C(=O)c2ccc(N3CCOCC3)cc2)cc1 | 0.286
6 | COc1cc2c(=O)n(Cc3ccccc3)c(=O)n(CC(=O)NCCc3ccccc3)c2cc1OC | -0.669
7 | CCOC(=O)c1c(NC(=O)c2noc3c2CCCC3)sc(C)c1C | -0.285
8 | COc1ccccc1NCC(=O)N/N=C(\C)c1ccc(Br)s1 | -0.279
9 | COc1ccc(N(CC(=O)NCc2ccco2)S(C)(=O)=O)cc1Cl | -0.0738
10 | O=c1c2c3c(sc2nc2n1CCCC2)CCCCC3 | -0.277
11 | COc1ccc(OC)c(NC(=O)C2CC(=O)N(c3ccc(Br)cc3)C2)c1 (stereo not given) | 3.63 (active)
12 | CCc1cc(-c2n[nH]c(=S)n2-c2ccccc2C)cs1 | -0.325
13 | COc1cc2c(cc1NC(=O)c1cccc(Br)c1)CCCC2 | 0.201
14 | COc1ccc(CNCCC(c2ccc(F)cc2)c2ccc(OC)cc2)cc1 (stereo not given) | 3.72 (active)
15 | COc1cc(NC(=O)c2ccc(C)cc2)c(OC)cc1NC(=O)CN1CCCCC1 | 2.37
16 | C=CCN(CC=C)C(=S)NC(=O)c1ccc(-c2ccccc2)cc1 | 11.4 (active)
17 | CCCn1c(SCC(=O)c2ccc(OC)c(OC)c2)nc2c1c(=O)n(C)c(=O)n2C | -0.237
18 | COC(=O)CNC(=O)CN1C(=O)N(c2ccc(Cl)cc2)C(N(O)C(=O)Nc2ccc(Cl)cc2)C1(C)C (stereo not given) | 0.0314
19 | Cc1nn2c(-n3ccnc3C)c3c(nc2c1-c1ccccc1)CCC3 | -0.311
20 | O=C1/C(=C\c2ccc(-c3ccccc3Cl)o2)SC(=S)N1CC1CCCO1 (stereo not given) | 0.755
21 | Cc1ccc([N+](=O)[O-])cc1NC(=S)NC(=O)c1cccs1 | 2.46
22 | CCc1nc2c(sc3nc4c(cc32)COC(C)(C)C4)c(=O)n1Cc1ccccc1 | -0.115

Row | Compound | z-score
23 | Cc1cccc(OCC(=O)Nc2ccccc2C(=O)N2CCOCC2)c1 | -0.0499
24 | Cn1c(N)c(C(=O)c2ccccc2)c(=O)n(C)c1=O | -0.397
25 | CCS(=O)(=O)N1CCN(C(=O)C(c2ccccc2)c2ccccc2)CC1 | -0.138
26 | CC(C)(C)c1ccc(C(=O)NNC(=O)C(=O)N2CCCCC2)cc1 | 0.478
27 | COc1ccc(NS(=O)(=O)c2cc(NC(=O)c3ccc(C)o3)ccc2N2CCCCC2)cc1 | -0.024
28 | CC(/C=N/NC(=O)c1ccc(CN2c3cccc4cccc(c34)S2(=O)=O)cc1)c1ccccc1 (stereo not given) | -0.557
29 | CC(C)(C)NC(=O)CN(C(=O)Cn1nnc(-c2ccc(Cl)cc2)n1)C1CCN(Cc2ccccc2)CC1 | -0.128
30 | C=CCNC(=O)CSc1cc([N+](=O)[O-])cc(S(=O)(=O)Cc2ccccc2)c1 | 0.665
31 | COc1ccccc1NC(=O)c1ccc(NC(=O)COC(=O)CC(NC(=O)c2ccccc2Cl)c2ccccc2)cc1 (stereo not given) | -0.112
32 | CC(C)NS(=O)(=O)c1ccc(NC(=O)C2CC3C=CC2C3)cc1 (stereo not given) | -0.0807
33 | COc1cc(CNCc2ccccn2)ccc1OCc1ccc(Cl)cc1 | 0.427
34 | C=CCn1c(SCC)nc2sc3c(c2c1=O)CCc1ccccc1-3 | 0.571
35 | COc1ccc(NS(=O)(=O)c2ccc(NC(=O)c3ccc(N(C)S(C)(=O)=O)cc3)cc2)c(OC)c1 | -0.141
36 | CCOC(=O)c1cc2n(c1/N=C/N(C)C)-c1ccccc1C2=O | -0.437
37 | COc1ccc(/C=C(/C(=O)c2ccc(Cl)cc2Cl)n2cncn2)cc1 | 0.0171
38 | CN1CCN(C(=O)NC2CCCCC2)CC1 | -0.173
39 | CCCC(=O)NC(=S)Nc1ccccc1C(F)(F)F | 0.25
40 | O=C(N/N=C/c1ccc(-c2ccccc2[N+](=O)[O-])o1)c1cncc(Br)c1 | -1.68
41 | COc1cc(NC(=O)C2CCCCC2)c2ncccc2c1 | -0.248
42 | CCCCOC(=S)NC(=O)c1sc2ccccc2c1Cl | 17.3 (active)
43 | O=C(/C=C/c1ccc(F)cc1)N1CCCN(C(=O)/C=C/c2ccc(F)cc2)CC1 | -0.668
44 | Cc1cc(OCCN2CCCCC2)nc2ccccc12 | 0.234

Row | Compound | z-score
45 | O=C(CCCc1nc(-c2ccccc2)no1)N1CCOCC1 | 0.382
46 | O=C(CCc1ccccc1)N1CCN(c2ccccn2)CC1 | -0.254
47 | COC(=O)C1=C(C)N(CCc2ccc(OC)cc2)C(=O)C1 | 2.28
48 | O=C(Nc1cccc(O)c1)c1cc(-c2ccco2)on1 | -0.103
49 | Cc1cc(-c2nn(-c3ccccc3)cc2/C=C2\SC(N)=NC2=O)ccc1OC(C)C | -0.0568
50 | Cc1cc(=O)oc2cc(OCC(=O)OCc3nnc(-c4ccccc4)o3)ccc12 | -0.34
51 | O=C(Nc1ccc2c3c(cccc13)CC2)c1ccco1 | 0.0277
52 | O=C(CSc1n[nH]c(-c2ccco2)n1)Nc1sc2c(c1C(=O)Nc1ccccc1)CCCC2 | -0.294
53 | CC(C)(C)c1cc[n+](/C(C(=S)NC2CC2)=C(/[O-])c2ccc(Cl)s2)cc1 | -0.275
54 | COc1cc(C(=S)N2CCCC2)cc(Cl)c1O | 2.62
55 | COc1cc2nc(-c3ccc(Br)o3)oc(=O)c2cc1OC | -1.58
56 | CCOC(=O)C1CCCN(C(=O)c2cn(CC(C)C)c(=O)c3cc(OC)c(OC)cc23)C1 (stereo not given) | -0.759
57 | CC(C)OCC(O)CCc1n[nH]c(=S)n1-c1ccccc1 (stereo not given) | -0.224
58 | Cc1ccc(C(=O)OCC(=O)Nc2sccc2C(N)=O)cc1NC(=O)c1ccco1 | -0.747
59 | Cc1ccc2c(c1)C(=O)CCN2 | 0.498
60 | CN1C(=O)c2oc3ccccc3c(=O)c2C1c1ccccn1 (stereo not given) | 8.59 (active)
61 | Cc1cccc(/C=c2\s/c(=C\C(=O)C(C)(C)C)[nH]c2=O)c1 | 9.35 (active)
62 | CC1(C)CC(=O)C2=C(C1)Oc1ncn(CCO)c(=N)c1C2c1ccccc1 (stereo not given) | 0.471
63 | O=C(COc1ccccc1)Nc1nnc(-c2ccc3c(c2)CCCC3)o1 | 1.27
64 | COc1cccc2sc(NC(=O)c3ccc(Br)s3)nc12 | 0.601
65 | Cc1ccccc1NC1C=CS(=O)(=O)C1 (stereo not given) | -0.358
66 | C=C(C)c1cccc(C(C)(C)NC(=O)Nc2ccc(C)cn2)c1 | -0.34

Row | Compound | z-score
67 | COc1ccc(C(=O)N/C(=C\c2cccc3ccccc23)C(=O)NCCc2c[nH]c3ccccc23)cc1OC | -1.59
68 | c1nnnn1C12CC3CC(CC(C3)C1)C2 | 0.487
69 | COc1ccccc1NC(=O)C(Sc1ccccc1)c1ccccc1 (stereo not given) | 0.792
70 | Cc1c(C(=O)N2CCOCC2)[nH]c2c1C(=O)CC(c1ccc(Cl)cc1)C2 (stereo not given) | -0.803
71 | CN(C)C(=O)C(=O)c1c(-c2ccccc2)cc2ccccn12 | -0.294
72 | O=C(O)CCC(=O)Nc1ccc(N2CCCCC2)c(C(=O)O)c1 | 0.0405
73 | CC(=O)N1CCN(CC(=O)Nc2ccc(Cl)c(S(=O)(=O)N(C)C)c2)CC1 | -0.0302
74 | CCNC(=S)N/N=C(\C)c1ccc(N2CCOCC2)cc1 | 0.245
75 | Cc1ccc(S(=O)(=O)Nc2cc(C(F)(F)F)ccc2N2CCOCC2)cc1 | 0.266
76 | O=C(CCl)N1c2ccccc2OCC1c1ccccc1 (stereo not given) | -0.994
77 | Cn1c(N2CCCC2)nc2c1c(=O)n(Cc1ccc(Cl)cc1)c(=O)n2C | 3.05 (active)
78 | O=c1cc(O)nc(SCc2ccccc2)n1-c1ccc(F)cc1 | -0.305
79 | CCC(=O)Nc1nc(-c2ccc3c(c2)OCCO3)cs1 | -0.0358
80 | COc1ccc(OCCC(=O)OCC(=O)NCc2ccccc2)cc1 | -0.332
81 | Oc1ccc(CN2CCc3ccccc3C2)c2cccnc12 | 0.165
82 | O=C1OC(Cc2ccncc2)C(O)=C1C1=NCCCN1 (stereo not given) | -0.135
83 | COc1ccccc1NC(=O)c1cc(Cl)ccc1NC(=O)c1ccco1 | 0.52
84 | C=CCn1c(SCc2c(F)c(F)c(F)c(F)c2F)nc(O)cc1=O | -0.151
85 | COc1cc(NC(=O)c2cc3sccc3n2C)cc(OC)c1 | -0.0259
86 | CCNC(=S)NS(=O)(=O)c1ccccc1 | -0.195
87 | O=C(NC(=S)Nc1ccc(CN2CCOCC2)cc1)c1ccc([N+](=O)[O-])cc1 | 0.649
88 | CCN(CC)CCN1C(=O)c2oc3ccccc3c(=O)c2C1c1ccc(F)cc1 (stereo not given) | 4.39 (active)

Row | Compound | z-score
89 | CC1=C(C)C(c2ccccc2)NC(=S)N1 (stereo not given) | 3.39 (active)
90 | O=C(NC(=S)Nc1cccc(Cl)c1N1CCCCC1)c1cccs1 | 2.55
91 | O=C(NNc1c2ccccc2nc2ccccc12)c1cccc(O)c1 | -0.199
92 | COc1ccccc1N1CCN(C(CNC(=O)c2ccco2)c2cccnc2)CC1 (stereo not given) | 1.2
93 | CCc1ccc(-c2nc(CN3CCC(C(=O)NCCN(CC)c4ccccc4)CC3)c(C)o2)cc1 | 1.17
94 | O=C(c1ccc(Br)o1)N1CCN(Cc2ccc3c(c2)OCO3)CC1 | -1.48
95 | Cc1ccccc1NC(=O)N(CCc1nc2ccccc2[nH]1)Cc1ccccc1 | -0.292
96 | C=CCNCCCOc1ccc(C)cc1Br | 0.425
97 | O=C(Cc1csc(Nc2nc(=S)[nH]c3ccccc23)n1)NCc1ccccc1Cl | 3.83 (active)
98 | COc1cc(C(=O)NNC2=CC(=O)CC(C)(C)C2)cc(OC)c1OC | -0.21
99 | COc1cccc(-n2c(SCC(=O)N3CCCC3)nc3c([nH]c4ccccc43)c2=O)c1 | -0.189
100 | Cc1ccccc1Nc1nnc(C)c(=O)n1N | 0.0745
101 | CC(C)C(=O)Nc1cccc(NC(=O)c2cc3ccccc3o2)c1 | 7.7 (active)
102 | O=C(O)COCCN1CCN(C(c2ccccc2)c2ccc(Cl)cc2)CC1 (stereo not given) | 0.16
103 | N#Cc1ccc(OCC(=O)N/N=C2\CCc3ccccc32)cc1 | -0.239
104 | Cc1cccc2c1N1C(=O)c3c(C(=O)O)cccc3C1CC2C (stereo not given) | -0.265
105 | O=S(=O)(c1cccc(NC(=S)N2CCN(c3ccccc3)CC2)c1)C(F)F | -0.245
106 | CCOC(=O)CSc1cc(CS(=O)(=O)c2ccccc2)nc(-c2ccccc2)n1 | -0.223
107 | Cc1cccc(NC2=NC(=S)N(c3ccc(C(=O)O)cc3)C23CCCCC3)c1 | -0.194
108 | O=C(NCc1ccccn1)C(F)(F)C(F)(F)C(=O)NCc1ccccn1 | -0.509
109 | CCOc1ccc(Cl)cc1CNCCNCCO | 0.172
110 | Cc1c(Cl)cccc1NC(=O)CNc1cccc(S(=O)(=O)N(C)C)c1 | -0.138
